Compound activity from PubChem BioAssay.
Sm TGR inh = S. mansoni TGR enzyme inhibition; actives 3% (n = 360,000); purified TGR, DTNB reduction, TNB absorbance 405 nm; Q962Y6; Potency, µM (highest dose often 114 µM), without a hit: at the highest dose activity change, negative = inhibition, usual class: inhibitors; active = well fitted inhibition curve with a large enough effect; inconclusive = small, poorly fitted or top-dose-only effect; inactive = no such curve, though single readings can be large or run the other way; note: % is set by controls: 0 for no effect and ±100 for the full control effect; nearly all actives have a fitted effect of over 60% in size
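Kinetic colorimetric format: TGR-catalysed, NADPH-driven DTNB reduction monitored via TNB absorbance. Enzyme dispensed at 20 nM; compound exposure 15 min at room temperature before reaction start.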
SARS PLP yeast = inhibitors of SARS-CoV papain-like protease in yeast; S. cerevisiae expressing SARS-CoV PLpro, growth rescue; Potency, µM (doses to about 32.9 µM), for inactives: top-dose activity, positive = growth rescue, usual class: activators; actives 0.19% (n = 330,000); calls by dose curve; note: 0% is about no effect; nearly all actives have a fitted effect of over 55% in size
* hit, by the source's call; ? = inconclusive; · = no result shown; [ ] = dose if it differs, or a comment. Compounds with a hit are over-represented: about 3% of the library has one in this group of screens. Potency is the fitted concentration of half-maximal effect.

SMILES	Sm TGR inh	SARS PLP yeast
COc1ccc2c(c1)c1c(c(=O)n(-c3ccc(F)c(Cl)c3)c(=O)n1CC(N)=O)n2C	0%	·
Cc1ccc(C(=O)c2c(N)c(-c3nc(-c4ccc5c(c4)OCO5)cs3)c3ccccn23)cc1C	-14%	·
CCOC(=O)CSc1nnc(-c2cc(OC)c(OC)c(OC)c2)o1	-11%	0%
N#C/C(=C/c1ccc(F)cc1)S(=O)(=O)c1ccccc1	-4%	1%
O=C1NC(=O)N(c2ccc3c(c2)OCO3)C(=O)/C1=C\c1ccc(N2CCCCC2)o1	-22%	-5%
O=C(O)CCC(=O)CCC(=O)c1ccc(Cl)cc1	28µM*	-3%
COCCCN(C(=O)c1ccco1)c1nc(-c2cc(OC)ccc2OC)cs1	89µM*	0%
Cc1ccsc1C1NC(=O)c2c(sc3c2CCCC3)N1 (centres undefined)	35µM*	-19%
S=C(Nc1cccnc1)Nc1ccccc1Br	6.3µM*	0%
C=CCn1c(=S)[nH]c2scc(-c3ccc(C)o3)c2c1=O	35µM*	-1%
Cc1ccc(C(C)C)c(OC(C)C(=O)NCC2(N(C)C)CCCCC2)c1 (centres undefined)	42%	·
CCOc1ccc(NC(=O)c2ccc3nc(C(C)C)oc3c2)cc1	8%	·
COC(=O)c1cccc(C#CC(NP(=O)(c2ccccc2)c2ccccc2)c2ccccc2)c1 (centres undefined)	11µM*	-1%
CC(C)c1ccc(OCc2cc(=O)n3c4c(sc3n2)CCCC4)cc1	-1%	·
CCCCOc1ccc(C2C(=O)N(C3CCCCC3)CC(=O)N2CCCC)cc1 (centres undefined)	16%	·
Cc1ccc(-c2ccc(C(=O)NCc3ccccc3)o2)c2ccccc12	40µM*	-12%
Cc1ccc(C(=O)c2oc3ccccc3c2NC(=O)C(C)Oc2ccccc2Cl)cc1 (centres undefined)	12%	·
Cc1cc(C)nc(/N=C(\N)N2CCCCCC2)n1	2%	-1%
Cc1ccc(C)c(CN2C(=O)c3ccccc3Sc3ccc(C(=O)NCc4ccco4)cc32)c1	-9%	·
O=C(CCC1N=C2c3ccccc3N=C(SCc3ccc(Cl)cc3)N2C1=O)NC1CCCCC1 (centres undefined)	0%	·
O=C(CSc1ccc(Cl)cc1)N/N=C/c1ccc([N+](=O)[O-])o1	5.6µM*	4%
Cc1cccc(-c2nc(CS(=O)CC(=O)N3CCN(C)CC3)c(C)o2)c1 (centres undefined)	?	3%
Cc1ccc(S(=O)(=O)CC(CN2CCOCC2)N2CCOCC2)cc1 (centres undefined)	·	-1%
COc1ccc(OC)c(NC(=O)c2c(C)oc3ncnc(N4CCOCC4)c23)c1	-4%	·
COc1ccc(C(=O)NC(=S)NC(C)C)cc1Br	16µM*	18%
SMILES	Sm TGR inh	SARS PLP yeast
CC1CCN(CC(CS(=O)(=O)c2ccc([N+](=O)[O-])cc2)N2CCC(C)CC2)CC1 (centres undefined)	2.5µM*	-3%
Cc1cccc(CNc2ncnc3ccc(-c4cccnc4)cc23)c1	1%	-3%
COCCCNC(=O)c1c(NC(=O)c2nc(S(C)(=O)=O)ncc2Cl)sc2c1CCCC2	5.6µM*	·
COc1ccc2cc(Br)ccc2c1CC(=O)N(C)C	·	0%
Cc1ccc(CNC(=O)CCS(=O)(=O)c2cccc3nonc23)cc1	25µM*	-2%
O=C1CSC(c2cn(-c3ccccc3)nc2-c2cc3ccccc3o2)N1Cc1ccccc1 (centres undefined)	-11%	8%
CCOC(=O)Cn1c(=O)oc2cc(S(=O)(=O)Nc3ccccc3F)ccc21	7%	·
COc1ccc(CNC(=O)c2sc3nc4n(c(=O)c3c2C)CCC4)cc1	-1%	·
COCCn1nnnc1C(c1cc2cc(C)cc(C)c2[nH]c1=O)N1CCN(c2ccccc2F)CC1 (centres undefined)	40µM*	0%
CCOC(=O)CC1=C(C(=O)OCC)C(c2cccs2)C(C#N)=C(N)O1 (centres undefined)	1%	·
O=[N+]([O-])c1ccc(Sc2ccccn2)nc1	-19%	0%
CCOc1cc(/C=N/NC(=O)C(=O)NC2CC2)cc(Br)c1O	-2%	13%
COc1ccc2c(c1)c(C(O)CN1CCC(Cc3ccccc3)CC1)c(C)n2C (centres undefined)	0%	-4%
COc1ccc(CCC(=O)NC2CC(=O)N(c3ccc(OC)cc3)C2)cc1 (centres undefined)	0%	·
CCOc1ccc(Nc2nc3c(S(=O)(=O)c4ccc(CC)cc4)nnn3c3ccc(Cl)cc23)cc1	1%	·
Cc1ccc(NC(=O)Cn2cc3c(n2)CCCCC3)cc1	-13%	·
NC(=O)C1CCN(C2=C(Cl)C(=O)c3ccccc3C2=O)CC1	0.45µM*	-16%
COc1ccc2cc(C#N)c(NC(C)C)nc2c1	1%	-5%
O=C(NCc1ccc(F)cc1)c1cc(Sc2ccc(F)cc2F)nc2ccccc12	8%	·
Cc1ccc(O)c(NC(=O)CCS(=O)(=O)c2nc(-c3cccs3)cc(C(F)(F)F)n2)c1	18µM*	·
CCC(=O)N1CCN(c2ccc(NC(=S)NC(=O)c3cccc([N+](=O)[O-])c3)cc2)CC1	10µM*	-4%
O=C(c1ccccc1C(=O)N1CCN(c2ccccc2F)CC1)N1CCN(c2ccccc2F)CC1	-3%	1%
Cn1c(=O)[nH]c(=O)c2c1nc(Br)n2CCC(=O)c1ccccc1	13µM*	?
COc1cc(C(=O)N/N=C/c2coc3ccccc3c2=O)cc(OC)c1OC	45µM*	-2%
COc1ccccc1OCC(=O)NCC(c1ccc(Cl)cc1)N1CCCCC1 (centres undefined)	-11%	·
SMILES	Sm TGR inh	SARS PLP yeast
O=C(CCC1N=C2c3ccccc3N=C(SCc3cccc(F)c3)N2C1=O)NCc1ccc(F)cc1 (centres undefined)	-1%	·
COc1ccc(NC(=O)Cn2c(=O)n(Cc3ccco3)c(=O)c3oc4ccccc4c32)cc1Cl	-5%	·
CN(C)c1nc(N2CCN(c3ccccc3)CC2)c(C#N)c(=O)o1	2%	2%
CCOc1ccc(Nc2c(S(=O)(=O)c3ccc(Cl)cc3)cnc3ccc(OC)cc23)cc1	11%	·
Cc1c(Cl)cccc1NC(=O)Cn1cc(C(=O)C2CCCCC2)c2ccccc21	-3%	·
C#CCOCCOCCOCCNc1nc(N2CCN(C(=O)CCCCCCCCCCNC(=O)Cn3cc(CCCCCN)nn3)CC2)nc(N2CCN(C(=O)CCCCCCCCCCNC(=O)[C@@H](CCC(=O)O)n3cc(CCCCCN)nn3)CC2)n1	50µM*	12%
COc1ccccc1N1C(=O)C2C3C=CC(C3)C2C1=O (centres undefined)	15%	?
Cc1ccnc(NC(=O)c2cc3ccccc3oc2=O)c1	6%	4%
COc1cc(-c2noc(-c3ccc(NC4CCCC4)c([N+](=O)[O-])c3)n2)cc(OC)c1OC	-3%	·
COc1ccccc1NC(=O)CN1C(=O)CCS(=O)(=O)c2ccccc21	?	-3%
CC(=O)c1ccc(OCc2cc(C(=O)N3CC[C@@H]4CCCC[C@H]4C3)no2)cc1	13µM*	-6%
CCN1C(=O)[C@H]2[C@@H](c3ccc(-c4ccc5c(c4)OCO5)c(OC)c3)N[C@@](CC(C)C)(C(=O)OC)[C@H]2C1=O	50µM*	-2%
Cc1cccc(N2CCN(S(=O)(=O)c3ccc4oc(=O)c5ncn(C)c5c4c3)CC2C)c1 (centres undefined)	-2%	·
O=C(CSc1nnc(-c2cccnc2)s1)Nc1cccc(C(=O)O)c1	-6%	7%
Cc1ccc(S(=O)(=O)c2cn(Cc3ccccc3)c3cc(N4CCOCC4)c(F)cc3c2=O)cc1	1%	·
CCOc1ccc(-n2c(=O)c3c(C)c(C)sc3n(CC(=O)NCCc3ccccc3)c2=O)cc1	5%	·
Cc1cccc(N2C(=O)CSC23C(=O)N(CC(=O)NCCc2ccccc2)c2ccccc23)c1 (centres undefined)	1%	·
